# Inconclusive results are not listed. Entries that show only a call come without a potency. Activity calls are given as the source filed them. Unless noted, calls come from the whole dose curve; as a rule, active = well fitted curve in the direction sought with a large enough effect in the repeat runs; inconclusive = weak or mixed curves; inactive = no such curve, though single readings can be large; an effect the other way counts as inactive or inconclusive.
# What was measured:
# [1] = biological target: Cytochrome P450 3A4 (Homo sapiens) (UniProt P08684); assay: qHTS Assay for Activators of Cytochrome P450 3A4 (AID 885; active = well fitted curve in the direction sought with a large enough effect; an effect the other way counts as inactive or inconclusive; note: nearly all actives have a fitted effect of over 65% in size)
# Summary of the method: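 Human CYP3A4 (20 nM) with Luciferin-PPXE at 25 uM (its KM) in 200 mM KPO4; 10 min compound preincubation, then NADPH regeneration and 60 min reaction at RT. Luciferin read by luminescence; normalized to 57 uM ketoconazole full inhibition.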
# [2] = Confirmation and Secondary Assay for Modulators of Hemoglobin Beta Chain Splicing at IVS2 654 locus (AID 910; active = well fitted curve in the direction sought with a large enough effect; an effect the other way counts as inactive or inconclusive;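 note: HeLa cells stably carrying EGFP split by mutant beta-globin IVS2-654 intron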)
# Summary of the method: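 HeLa cells stably expressing EGFP interrupted by β-globin IVS2-654 intron, seeded overnight in Opti-MEM/2% FCS, then treated 2 days at 37 °C. Restored splicing read as total peak GFP intensity per well by laser scanning cytometry (488 nm excitation, 500–520 nm emission); 500 nM antisense PNA as control.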
# [3] = Confirmation and Secondary Assay for Modulators of Hemoglobin Beta Chain Splicing at IVS2 705 locus (AID 930; active = well fitted curve in the direction sought with a large enough effect; an effect the other way counts as inactive or inconclusive;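 note: HeLa cells stably expressing the EGFP-705 splicing reporter; GFP fluorescence per well restored by corrected splicing of the IVS2-705 intron in EGFP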)
# Summary of the method: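 Per-well GFP, captured at 1 x 8 µm resolution with 488 nm excitation, served as the read-out for HeLa EGFP-705 cells incubated 2 days with test compound versus DMSO.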
# [4] = qHTS Assay for Lipid Storage Modulators (AID 1519; calls by dose curve); conditions: Drosophila S3 cells, BODIPY lipid droplet/cell ratio, laser cytometry, cells loaded with oleic acid; for activity change, negative = inhibition: at 57.5 µM (top of the series)
# Summary of the method: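 Cells seeded at 5,000 per well were treated with compounds over a concentration series and loaded with oleic acid (400 uM, as added). Lipid droplet fluorescence (488 nm excitation, 500-530 nm channel) was read by laser-scanning cytometry and normalized to 20 uM Triacsin C.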
# [5] = biological target: ATP-dependent 6-phosphofructokinase (Trypanosoma brucei brucei) (UniProt O15648); assay: qHTS Assay to Find Inhibitors of T. brucei phosphofructokinase: hit validation (AID 492961; active = well fitted curve in the direction sought with a large enough effect; an effect the other way counts as inactive or inconclusive;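 note: luminescence reports ADP formed as PFK phosphorylates fructose-6-phosphate with ATP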)
# Summary of the method: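 Inhibition of parasite PFK is measured as reduced ADP formation, quantified via luciferase after ATP depletion. Assay used 0.1 mM ATP, 0.5 mM F6P, 1.25 nM enzyme, 45 min incubation.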
# [6] = biological target: Ubiquitin carboxyl-terminal hydrolase 1 (Homo sapiens) (UniProt O94782); assay: Inhibitors of USP1/UAF1: Pilot qHTS (AID 504865; active = well fitted curve in the direction sought with a large enough effect; an effect the other way counts as inactive or inconclusive;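 note: rhodamine fluorescence freed from ubiquitin-rhodamine substrate followed over time; top concentration of the series differs between compounds; nearly all actives have a fitted effect of over 35% in size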)
# Summary of the method: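 Enzyme-free wells gave the negative control, while test wells held 1nM USP1/UAF1 preincubated with compound for 15 min at room temperature. Ub-Rho at 150nM final started the reaction, and fluorescence at 480/540 nm was recorded kinetically.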
# [7] = biological target: Luciferin 4-monooxygenase (Photinus pyralis) (UniProt P08659); assay: Biochemical firefly luciferase enzyme assay for NPC (AID 624030; active = well fitted curve in the direction sought with a large enough effect; an effect the other way counts as inactive or inconclusive;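 note: purified P. pyralis luciferase at 10 nM with luciferin and ATP substrate; nearly all actives have a fitted effect of over 70% in size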)
# Summary of the method: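 Purified P. pyralis luciferase at 10 nM in 50 mM Tris Acetate (final), luminescence read within 5 minutes of enzyme addition to compounds. Activity normalised to PTC124 versus DMSO; concentration-response curves classed by r2, magnitude and activity.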
# [8] = S16 Schwann cell viability assay (CellTiter-Glo assay) (AID 624031; active = well fitted curve in the direction sought with a large enough effect; an effect the other way counts as inactive or inconclusive;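 note: native untransfected S16 rat Schwann cells; cellular ATP luminescence as a viability measure; nearly all actives have a fitted effect of over 70% in size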)
# Summary of the method: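 Rat S16 Schwann cells without reporter constructs received compound or DMSO for 24 h at 37 °C under 5% CO2. Cellular ATP was then quantified by CellTiter-Glo luminescence, with vehicle wells defined as 0% activity and cell-free wells as reference.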
# [9] = S16 Schwann cell PMP22 intronic element firefly luciferase assay (AID 624032; active = well fitted curve in the direction sought with a large enough effect; an effect the other way counts as inactive or inconclusive; note: nearly all actives have a fitted effect of over 30% in size)
# Summary of the method: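 Rat S16 Schwann cells stably carrying firefly luciferase driven by a PMP22 intronic element, in 10% FBS, treated 24 h at 37 C. ONE-Glo luminescence normalized to PTC124 control and DMSO (0%); curves classed by r2, magnitude and activity.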
# [10] = S16 Schwann cell PMP22 intronic element beta-lactamase assay (AID 624044; calls by dose curve; note: nearly all actives have a fitted effect of over 15% in size)
# Summary of the method: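 Rat S16 Schwann cells with beta-Lac driven by a PMP22 intronic element, compound-treated 24 h at 37 °C. LiveBLAzer FRET B/G read: 460 nm normalized to potassium clavulanate vs DMSO; 535 nm FRET as viability; concentration-effect curves classified.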
# CP238 = assay: qHTS profiling for inhibitors of Plasmodium falciparum proliferation (AID 504749; active = well fitted curve in the direction sought with a large enough effect; an effect the other way counts as inactive or inconclusive; note: nearly all actives have a fitted effect of over 60% in size); conditions: P. falciparum in erythrocytes, SYBR Green DNA, 72 h; series mostly up to 12.8 µM
# Summary of the method: (§1)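 Readout was DNA-dye fluorescence from lysed cultures, ex 485/em 535 nm. Parasitized red cells had grown 72 h with compound; data scaled between 0.29 uM artemisinin and DMSO wells and corrected using vehicle-only plates.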
# CP286 = assay: as above; conditions: P. falciparum in erythrocytes, SYBR Green DNA, 72 h; series mostly up to 12.8 µM
# Summary of the method: as §1
# [11] = biological target: Cytochrome P450 2D6 (Homo sapiens) (UniProt P10635); assay: Cytochrome P450 family 2 subfamily D member 6 (CYP2D6) small molecule antagonists: luciferase biochemical (cell-free) qHTS assay (AID 1645840); note: nearly all actives have a fitted effect of over 55% in size; note: potency is the fitted concentration of half-maximal effect
# Summary of the method: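 P450-Glo luminescent screen: recombinant CYP2D6 enzyme–proluciferin substrate mix preincubated with compound 10 min at room temperature, then NADPH regeneration added for 1 h at room temperature. Detection reagent added for 20 min; luciferin light read as relative luminescence units.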
# [12] = biological target: Cytochrome P450 2C9 (Homo sapiens) (UniProt P11712); assay: Cytochrome P450 family 2 subfamily C member 9 (CYP2C9) small molecule antagonists: luciferase biochemical (cell-free) qHTS assay (AID 1645842); note: nearly all actives have a fitted effect of over 55% in size; note: potency is the fitted concentration of half-maximal effect
# Summary of the method: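 Luminescence, after 20 min with luciferin detection reagent, reflected CYP2C9 turnover during a 1 h NADPH-driven reaction at 37C. Enzyme-substrate mix contained 0.4% bovine serum albumin and was preincubated with compound 10 min at room temperature.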
# [13] = measured here: cell count channel max response
# [14] = measured here: lipid channel max response
# Cytochrome P450 2D6 (Homo sapiens), sequence (P10635 whole entry, looked up): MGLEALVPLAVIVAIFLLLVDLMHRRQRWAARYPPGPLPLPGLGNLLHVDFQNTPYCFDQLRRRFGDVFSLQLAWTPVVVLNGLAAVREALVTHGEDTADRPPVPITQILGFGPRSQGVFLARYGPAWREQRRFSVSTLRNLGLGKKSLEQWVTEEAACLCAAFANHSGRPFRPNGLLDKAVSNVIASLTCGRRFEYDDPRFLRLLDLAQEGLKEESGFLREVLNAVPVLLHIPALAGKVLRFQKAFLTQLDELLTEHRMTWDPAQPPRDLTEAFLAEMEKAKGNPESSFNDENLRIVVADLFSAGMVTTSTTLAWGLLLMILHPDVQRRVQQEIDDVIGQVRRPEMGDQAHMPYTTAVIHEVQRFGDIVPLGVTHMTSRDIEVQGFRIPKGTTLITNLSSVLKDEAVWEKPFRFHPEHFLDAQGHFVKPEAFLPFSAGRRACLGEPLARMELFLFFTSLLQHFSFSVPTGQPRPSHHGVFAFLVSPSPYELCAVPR
# Cytochrome P450 3A4 (Homo sapiens), sequence (P08684 whole entry, looked up): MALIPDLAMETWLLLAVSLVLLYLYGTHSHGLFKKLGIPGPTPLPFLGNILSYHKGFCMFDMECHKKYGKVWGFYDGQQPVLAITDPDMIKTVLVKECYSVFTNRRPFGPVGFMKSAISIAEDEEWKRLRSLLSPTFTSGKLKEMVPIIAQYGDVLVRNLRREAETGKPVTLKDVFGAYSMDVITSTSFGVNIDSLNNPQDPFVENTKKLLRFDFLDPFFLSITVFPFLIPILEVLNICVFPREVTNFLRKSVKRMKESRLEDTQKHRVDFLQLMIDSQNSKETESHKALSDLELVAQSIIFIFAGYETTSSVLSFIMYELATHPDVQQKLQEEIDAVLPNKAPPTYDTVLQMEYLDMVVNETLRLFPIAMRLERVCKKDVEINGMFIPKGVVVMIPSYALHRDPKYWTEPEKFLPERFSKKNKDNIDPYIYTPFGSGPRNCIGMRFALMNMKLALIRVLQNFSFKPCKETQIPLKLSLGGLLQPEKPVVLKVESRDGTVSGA
# Cytochrome P450 2C9 (Homo sapiens), sequence (P11712 whole entry, looked up): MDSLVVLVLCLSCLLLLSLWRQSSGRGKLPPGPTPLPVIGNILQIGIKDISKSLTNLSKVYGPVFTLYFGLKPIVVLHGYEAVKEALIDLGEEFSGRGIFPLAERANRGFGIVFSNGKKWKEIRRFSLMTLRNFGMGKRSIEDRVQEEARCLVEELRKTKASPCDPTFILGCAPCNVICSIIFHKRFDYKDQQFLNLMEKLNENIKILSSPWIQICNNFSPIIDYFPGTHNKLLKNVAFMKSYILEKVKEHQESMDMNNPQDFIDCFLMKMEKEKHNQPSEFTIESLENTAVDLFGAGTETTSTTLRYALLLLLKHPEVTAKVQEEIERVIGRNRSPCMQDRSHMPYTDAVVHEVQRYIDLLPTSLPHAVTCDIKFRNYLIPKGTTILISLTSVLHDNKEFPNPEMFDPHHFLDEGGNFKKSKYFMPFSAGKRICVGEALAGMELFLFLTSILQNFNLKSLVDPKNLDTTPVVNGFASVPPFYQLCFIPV
# Ubiquitin carboxyl-terminal hydrolase 1 (Homo sapiens), sequence (O94782 whole entry, looked up): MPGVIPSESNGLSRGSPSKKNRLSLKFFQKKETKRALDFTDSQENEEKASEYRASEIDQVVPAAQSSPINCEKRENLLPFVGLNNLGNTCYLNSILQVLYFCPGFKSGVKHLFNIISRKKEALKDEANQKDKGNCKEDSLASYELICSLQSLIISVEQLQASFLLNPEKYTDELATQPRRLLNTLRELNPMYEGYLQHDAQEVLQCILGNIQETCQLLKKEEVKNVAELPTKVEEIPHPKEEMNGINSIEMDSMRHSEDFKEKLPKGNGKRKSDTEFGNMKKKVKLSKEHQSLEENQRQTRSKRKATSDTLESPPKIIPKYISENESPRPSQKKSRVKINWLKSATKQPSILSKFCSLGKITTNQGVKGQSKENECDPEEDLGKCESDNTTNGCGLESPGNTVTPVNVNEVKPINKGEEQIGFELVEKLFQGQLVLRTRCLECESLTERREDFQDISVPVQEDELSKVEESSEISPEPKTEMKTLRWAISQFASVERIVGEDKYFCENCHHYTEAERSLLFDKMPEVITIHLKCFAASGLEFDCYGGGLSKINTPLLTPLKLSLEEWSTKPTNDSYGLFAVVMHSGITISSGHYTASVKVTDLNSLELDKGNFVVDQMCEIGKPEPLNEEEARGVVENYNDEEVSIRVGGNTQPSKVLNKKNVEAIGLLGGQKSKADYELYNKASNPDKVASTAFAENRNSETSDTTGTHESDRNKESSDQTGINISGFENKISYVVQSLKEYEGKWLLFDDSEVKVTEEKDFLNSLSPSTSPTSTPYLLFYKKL
# Luciferin 4-monooxygenase (Photinus pyralis), sequence (P08659 whole entry, looked up): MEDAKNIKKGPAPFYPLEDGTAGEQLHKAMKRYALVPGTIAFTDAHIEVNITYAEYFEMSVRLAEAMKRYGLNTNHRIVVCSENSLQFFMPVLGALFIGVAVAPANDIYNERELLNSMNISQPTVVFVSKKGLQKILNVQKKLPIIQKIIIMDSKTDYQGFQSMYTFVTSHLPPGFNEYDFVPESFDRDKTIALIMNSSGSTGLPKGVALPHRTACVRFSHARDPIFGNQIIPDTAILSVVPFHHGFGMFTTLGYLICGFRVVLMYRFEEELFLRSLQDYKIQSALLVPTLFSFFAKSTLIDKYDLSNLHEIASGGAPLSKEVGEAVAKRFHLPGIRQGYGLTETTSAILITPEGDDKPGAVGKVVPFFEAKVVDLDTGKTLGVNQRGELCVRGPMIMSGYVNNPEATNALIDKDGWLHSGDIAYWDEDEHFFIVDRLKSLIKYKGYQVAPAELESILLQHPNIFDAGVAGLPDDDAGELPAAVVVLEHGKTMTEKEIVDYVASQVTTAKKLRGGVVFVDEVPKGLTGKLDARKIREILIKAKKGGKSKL
# ATP-dependent 6-phosphofructokinase (Trypanosoma brucei brucei), sequence (O15648 whole entry, looked up): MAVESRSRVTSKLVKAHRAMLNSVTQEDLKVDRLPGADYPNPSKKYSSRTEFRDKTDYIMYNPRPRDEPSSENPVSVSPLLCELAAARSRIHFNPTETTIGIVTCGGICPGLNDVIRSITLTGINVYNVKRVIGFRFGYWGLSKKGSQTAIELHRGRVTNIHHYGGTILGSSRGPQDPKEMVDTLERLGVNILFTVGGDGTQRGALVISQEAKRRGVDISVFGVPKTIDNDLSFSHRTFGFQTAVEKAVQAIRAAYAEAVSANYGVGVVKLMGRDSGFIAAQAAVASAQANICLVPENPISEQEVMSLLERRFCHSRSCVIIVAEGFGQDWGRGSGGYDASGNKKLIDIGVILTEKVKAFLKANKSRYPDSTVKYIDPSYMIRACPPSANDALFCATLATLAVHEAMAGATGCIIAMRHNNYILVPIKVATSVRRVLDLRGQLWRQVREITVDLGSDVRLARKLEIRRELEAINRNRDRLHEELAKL
structure (smiles),measurement,setting,value
O=c1c(O)c(-c2ccccc2)oc2cc(O)ccc12,Potency,[1],inactive
same,Potency,[2],inactive
same,Potency,[3],inactive
same,"activity change, negative = inhibition",[4],6.29% (inactive)
same,max response,[4]; [13],-1.89%
same,max response,[4]; [14],5.57%
CC(C)=CCc1c2c(c(O)c3c(=O)c(O)c(-c4ccccc4)oc13)C=CC(C)(C)O2,Potency,[1],inactive
same,Potency,[2],inactive
same,Potency,[3],inactive
same,"activity change, negative = inhibition",[4],0.956% (inactive)
same,max response,[4]; [13],-0.903%
same,max response,[4]; [14],-0.353%
CC(=O)OC[C@@]1(O)C[C@]23CCC4c5ccoc5CC[C@@]4(C)C2CCC1C3 (stereo not given in full),Potency,[1],inactive
same,Potency,[2],inactive
same,Potency,[3],inactive
same,"activity change, negative = inhibition",[4],6.91% (inactive)
same,max response,[4]; [13],7.17%
same,max response,[4]; [14],15.2%
CC(C)=CCC/C(C)=C/COc1ccc2ccc(=O)oc2c1,Potency,[1],inactive
same,Potency,[2],inactive
same,Potency,[3],inactive
same,"activity change, negative = inhibition",[4],-1.25% (inactive)
same,max response,[4]; [13],27.3%
same,max response,[4]; [14],28.1%
O=C(O)CN(CC(=O)O)Cc1cc2c(-c3ccccc3C(=O)O)c3cc(CN(CC(=O)O)CC(=O)O)c(=O)cc-3oc2cc1O,Potency,[1],inactive
same,Potency,[2],inactive
same,Potency,[3],inactive
same,outcome,[5],inactive
same,Potency,[6],inactive
same,Potency,[7],inactive
same,outcome,[8],inactive
same,Potency,[9],inactive
same,Potency,[10],inactive
same,Potency,CP238,inactive
same,Potency,CP286,inactive
O=C(O)C1CSC(C(=O)O)N1 (stereo not given),Potency,[11],inactive
same,Potency,[12],inactive
COc1cc(C(=O)NC(c2ccc(Cl)cc2)c2cc(Cl)c3cccnc3c2O)cc(OC)c1OC (stereo not given),Potency,[11],inactive
same,Potency,[12],10.7 µM (active)
Cc1ccc(C(=O)c2cn(CC(=O)Nc3ccc4c(c3)OCCO4)c3nc(C)ccc3c2=O)cc1,Potency,[11],inactive
same,Potency,[12],9.52 µM (active)
CCOc1ccc(-c2nonc2NC(=O)c2oc3c(C)c(C)ccc3c2C)cc1OCC,Potency,[11],inactive
same,Potency,[12],0.379 µM (active)
Clc1cccc(-n2ncc3c(NCCCn4ccnc4)ncnc32)c1,Potency,[11],2.13 µM (active)
same,Potency,[12],0.379 µM (active)
Cc1ccc(Cn2c(SCc3ccc(C(=O)N4CCCCCC4)cc3)nc3ccncc32)cc1,Potency,[11],7.56 µM (active)
same,Potency,[12],inactive
CCC(Sc1nc2ccccc2c2nc(CCn3cncc3C)nn12)C(=O)Nc1cccc(OC)c1 (stereo not given),Potency,[11],12 µM (active)
same,Potency,[12],1.9 µM (active)
CC1=C(C(=O)Nc2ccccc2C)C(c2cccnc2)n2nc(SCc3ccccc3)nc2N1 (stereo not given),Potency,[11],inactive
same,Potency,[12],2.39 µM (active)
CC(C)c1ccc(Nc2c(-c3ccccn3)nc3ccccn23)cc1,Potency,[11],26.8 µM (active)
same,Potency,[12],1.2 µM (active)
Cc1ccc(S(=O)(=O)N[C@@H]2CCCC[C@H]2O)cc1,Potency,[11],inactive
same,Potency,[12],inactive
C=CCNCCCCCC[N+](C)(C)C,Potency,[11],inactive
same,Potency,[12],inactive
COC(=O)c1cc(S(C)(=O)=O)ccc1OC,Potency,[11],inactive
same,Potency,[12],inactive
COc1ccc(Cn2c(CCC(=O)Nc3ccc(C)c(C)c3)nc3cccnc32)cc1,Potency,[11],inactive
same,Potency,[12],7.56 µM (active)
O=C(Cn1c(=O)n(Cc2ccco2)c(=O)c2oc3ccccc3c21)Nc1ccccc1,Potency,[11],0.756 µM (active)
same,Potency,[12],4.77 µM (active)
CCCCCCCCCCCCCCCC(=O)OC[C@H](O)[C@H]1OC(=O)C(=O)C1O (stereo not given in full),Potency,[11],inactive
same,Potency,[12],26.8 µM (active)

# Source: PubChem BioAssay (NCATS)
